Experimental findings from PubChem BioAssay (NCI) are described below.

Compounds without any hit were thinned out: in the full panel of roughly 83,000, 20% have a hit.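 The test compound was applied at a single concentration to cells in 96-well plates for 48 hours, and percent growth was recorded.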 Unmarked numbers belong to inactive results. Activity calls are given as the source filed them. Rule for the calls: active = growth percent below 10; inactive = the rest.

What all share (experiment): NCI-60 one-dose screen, 48 h (100 = growth as untreated, 0 = no growth, -100 = all killed)
Assay [1] deals with EKVX NSCLC. To be noted: 10 µM.
Assay [2] relates to SN12C renal. To be noted: 10 µM.
Assay [3] concerns UO-31 renal. The following applies: 10 µM.
The test system of assay [4] is TK-10 renal. To be noted: 10 µM unless noted.
The test system of assay [5] is ACHN renal. The following applies: 10 µM.
Assay [6] relates to CAKI-1 renal. The following applies: 10 µM.
For assay [7], the system named is A498 renal. To be noted: 10 µM.
The test system of assay [8] is CCRF-CEM leukemia. To be noted: 10 µM.
The test system of assay [9] is MOLT-4 leukemia. To be noted: 10 µM.
Assay [10] relates to SR leukemia. The following applies: 10 µM.
Assay [11] deals with RPMI-8226 leukemia. To be noted: 10 µM.
For assay [12], the system named is OVCAR-8 ovarian. The following applies: 10 µM.
Assay [13] deals with OVCAR-5 ovarian. To be noted: 10 µM.
The subject of assay [14] is IGROV1 ovarian. To be noted: 10 µM.
Assay [15] relates to OVCAR-3 ovarian. To be noted: 10 µM.
In assay [16] the test system is HS 578T breast. To be noted: 10 µM.
Assay [17] relates to NCI/ADR-RES ovarian. To be noted: 10 µM.
For assay [18], the system named is OVCAR-4 ovarian. The following applies: 10 µM.
Assay [19] deals with SK-OV-3 ovarian. To be noted: 10 µM.

For the molecule `C/C(=C\c1cc(Cl)ccc1OCC(=O)O)[N+](=O)[O-]`, the growth is 98.2% in [1]; 122% in assay [2]; 90.5% in assay [3]; 116% in assay [4]; 106% in assay [5]; 93.2% in assay [6]. The growth in assay [7] was 144%; in [8], 80.1%; in assay [9], 96.9%; in assay [10], 113%; in [11] it was 81.5%; in assay [12], 100%. The growth is 106% in [13]; 112% in assay [14]; 109% in [15]; 93.5% in assay [16]; 102% in [17].
With `OC1CCCc2ccccc21` (stereo not drawn), the growth in assay [1] was 100%; in [2], 99%; in [3], 60.6%; in assay [4] it was 86.4%; in [5] it was 97.9%; in assay [6], 121%. Besides, the growth in assay [7] was 120%; in assay [8], 94.8%; in assay [9], 105%; in assay [11] it was 104%; in assay [13], 100%; in assay [18], 99.2%. Moreover, the growth was 97% in [14], 110% in assay [15], 96.8% in assay [16] and 108% in assay [17].
Turning to `COc1cc(C(=O)N/N=C/c2cccc([N+](=O)[O-])c2)cc(OC)c1OC`, the growth in assay [1] is 83.8%; in [2], 93.8%; in [4], 81.1%; in assay [5], 79.9%; in assay [6] it was 55.4%; in [7] it was 26.3%. Also, the growth is 62.1% in assay [8]; 28.5% in assay [10]; 77.1% in [11]; 83.1% in assay [12]; 83.7% in assay [13]; 67.2% in assay [19]. The growth in [14] was 60.6%; in assay [15] it was 12.2%; in [16] it was 49.3%; in assay [17], 38.1%.
For the molecule `CCOc1ccc2[nH]c(=S)sc2c1`, the growth in [1] was 96.2%; in assay [2], 102%; in [3], 88%; in assay [4], 103%; in assay [5], 111%; in assay [6], 100%. The growth in [7] is 94%; in assay [8] it was 98.3%; in assay [9], 86.7%; in assay [10], 97.7%; in assay [12], 96.4%; in [13] it was 97.6%. Moreover, the growth is 108% in [18]; 105% in [19]; 88.5% in assay [14]; 117% in assay [15]; 96% in [16]; 104% in [17].
For the molecule `COc1ccc(C(C)C=O)cc1` (stereo not drawn), the growth in [1] was 126%; in [2], 104%; in [3], 93.7%; in assay [4], 92.1%; in [5], 103%; in assay [6], 104%. Moreover, the growth in assay [7] is 121%; in assay [9] it was 93%; in [10], 102%; in [12], 109%; in assay [13], 117%; in [18], 110%. The growth in assay [19] was 109%; in assay [14], 116%; in assay [15], 108%; in assay [17], 104%.
On to `O=c1[nH]nc(SC2CCCCC2)c(=O)[nH]1`, for which the growth is 99.5% in assay [1]; 102% in assay [2]; 77.9% in assay [3]; 95.3% in assay [4]; 113% in assay [5]; 95% in [6]. The growth is 93.7% in [7]; 106% in [8]; 89% in [9]; 97.6% in [10]; 101% in assay [12]; 99% in assay [13]. Moreover, the growth is 93.2% in [19]; 101% in [14]; 96.2% in assay [15]; 92% in assay [16]; 94.3% in assay [17].
`NC(=O)N/N=C\c1ccco1`: the growth in [1] was 119%; in [2], 98.4%; in [3], 94.7%; in [4], 100%; in assay [5], 111%; in assay [6] it was 108%. Moreover, the growth in assay [7] was 117%; in [8] it was 102%; in [9], 101%; in assay [10], 107%; in assay [11], 105%; in assay [12], 109%. In addition, the growth in [13] is 118%; in assay [18], 121%; in assay [19] it was 102%; in assay [14] it was 99.6%; in assay [15] it was 125%; in assay [17], 101%.
As for `c1ccc(Cc2ccccc2)cc1`, the growth in assay [1] is 102%; in assay [2], 95.1%; in assay [4] it was 99%; in assay [5] it was 107%; in assay [6] it was 85.7%; in assay [7] it was 102%. Further, the growth was 104% in [8]; -26.2% (active) in assay [9]; 99.3% in [13]; 109% in assay [18]; 113% in assay [19]; 108% in assay [15]. Besides, the values for the growth in assay [16] and in assay [17] were 76.6% and 104%, respectively.
Turning to `CNc1nc(NC)c2cn[nH]c2n1`, the growth in assay [1] was 99.2%; in assay [2] it was 100%; in assay [5], 108%; in assay [6], 88.6%; in assay [7], 112%; in assay [8], 5.44% (active). The growth in [9] is 101%; in [10] it was 96.7%; in assay [11], 99.2%; in [12], 111%; in assay [13] it was 106%; in assay [19] it was 97.2%. Also, the growth in [14] was 109%; in [15], 114%; in assay [16], 101%; in assay [17] it was 108%.
As for `S=C1NCc2cncnc2N1`, the growth was 107% in [2]; 88.8% in [3]; 97.8% in [4]; 93% in assay [5]; 85.5% in [6]; 104% in assay [7]. The growth in [9] was 95.6%; in [11] it was 102%; in assay [12], 104%; in assay [13], 97.8%; in assay [19], 102%; in assay [14] it was 111%. For the same molecule, the growth in assay [15] is 112%; in assay [16] it was 105%; in assay [17], 106%.
